Screens deposited in PubChem by National Center for Advancing Translational Sciences (NCATS).
Rows were chosen to be rich in hits. Some 7.5% of all compounds tested hit in one or more screens of this group.
FLuc counter: counter-screen for miR-21 project: firefly luciferase inhibitors or activators | P08659 | purified FLuc, Km substrates, luminescence inhibition | Potency, µM (doses to about 57.5 µM), usual class: inhibitors | 360,000 tested, 6.9% active | AID 588342; also: nearly all actives have a fitted effect of over 55% in size
Target sequence (P08659 whole entry, looked up): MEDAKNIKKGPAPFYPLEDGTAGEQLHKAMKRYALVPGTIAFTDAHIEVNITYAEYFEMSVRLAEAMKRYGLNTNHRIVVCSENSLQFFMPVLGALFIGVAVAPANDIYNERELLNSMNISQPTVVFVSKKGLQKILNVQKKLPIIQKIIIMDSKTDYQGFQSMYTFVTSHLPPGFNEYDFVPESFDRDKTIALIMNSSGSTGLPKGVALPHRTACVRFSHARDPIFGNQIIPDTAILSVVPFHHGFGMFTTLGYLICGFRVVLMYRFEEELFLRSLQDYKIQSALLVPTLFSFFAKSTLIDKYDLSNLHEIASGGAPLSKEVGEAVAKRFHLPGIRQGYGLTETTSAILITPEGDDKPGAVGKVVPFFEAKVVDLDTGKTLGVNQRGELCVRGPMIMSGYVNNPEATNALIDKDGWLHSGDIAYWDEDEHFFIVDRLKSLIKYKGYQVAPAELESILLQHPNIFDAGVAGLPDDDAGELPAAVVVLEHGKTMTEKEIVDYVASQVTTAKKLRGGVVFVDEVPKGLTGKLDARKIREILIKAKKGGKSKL
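Purified P. pyralis luciferase (10nM final) with 10uM D-luciferin and 10uM ATP (Km levels) in 50mM Tris acetate pH 7.5, 10mM Mg acetate, 0.01% Tween-20, 0.05% BSA; qHTS 6-point titration, ~60 µM downward; luminescence read.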
Rab9 promoter act: Rab9 promoter activation. Potency, µM (titrated, usually from 9.22 µM), usual class: activators. AID 485297. Huh7 Rab9 promoter-luciferase reporter, luminescence, 24 h. 320,000 tested, 2.8% active; also: nearly all actives have a fitted effect of over 60% in size
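Quantitative HTS format; Huh7 Rab9-luciferase reporter cells (1500/well) receive compound 2 h post-plating, incubate 24 h at 37 °C, then get luciferase reagent for 10 min before luminescence reading.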
SMN2 splice up: increases expression of the SMN2 splice variant | HEK293 SMN2-luciferase splicing reporter, luminescence, 30-36 h | Potency, µM (highest dose often 46.1 µM), most hits filed as activators | 210,000 tested, 2.8% active; also: nearly all actives have a fitted effect of over 55% in size
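HEK293 cells carry an SMN2 minigene-luciferase reporter in which exon 7 inclusion puts luciferase in frame. Cells were seeded at 2000 cells/well, attached for 10-12 hours, then exposed to compounds for 30-36 hours at 37C before ONE-Glo luminescence.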
NPC1 promoter act: activators of NPC1 promoter | Huh7 NPC1 promoter luciferase reporter, 24 h | Potency, µM (series often up to 9.22 µM), usual class: activators | 320,000 tested, 2.4% active | AID 485313; also: nearly all actives have a fitted effect of over 60% in size
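Compounds in DMSO were transferred onto Huh7 NPC1-luciferase reporter cells pre-incubated 2 h; after 24 h at 37 °C, Amplite reagent was dispensed and luminescence recorded 10 min later.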
Luc counter: counter-screen: inhibitors of Kinase-Glo firefly luciferase. Q27757. Kinase-Glo luciferase, ATP luminescence, 8 min. Potency, µM (series often up to 38.3 µM), usual class: inhibitors. 200,000 tested, 0.28% active. AID 1379; also: nearly all actives have a fitted effect of over 60% in size
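Kinase-Glo luciferase light output from ATP and luciferin was measured with 10 uM ATP, within the enzyme's linear range. Buffer: 50 mM imidazole pH 7.2, 50 mM KCl, 7 mM MgCl2, 0.01% Tween 20, 0.05% BSA; luminescence read after 8 min at ambient temperature.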
ELG1 genotox: inducers of genotoxicity in HEK293T ELG1-luciferase cells. AID 504466. HEK293T ELG1-luciferase reporter, luminescence, 16 h. Potency, µM (titrated, usually from 46 µM), actives largely listed as activators. 330,000 tested, 1.3% active; also: nearly all actives have a fitted effect of over 60% in size
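Step 1: seed 2,000 HEK293T ELG1-luciferase cells per well. Step 2: add compound or DMSO, incubate 16 hr at 37 °C. Step 3: ONE-Glo, 30 min at room temperature, read luminescence.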
Large screens that a line does not name were inactive. Calls follow the shape of the dose curve; as a rule, active = well fitted curve in the direction sought with a large enough effect; inconclusive = small, poorly fitted or top-dose-only effect, or another doubt; inactive = no such curve, though single readings can be large; an effect the other way counts as inactive or inconclusive.

Cc1nc(NC(=O)c2cc3ccccc3o2)sc1C	FLuc counter 1.07µM, Rab9 promoter act inconclusive, ELG1 genotox 0.651µM (no result: SMN2 splice up, Luc counter)
COc1cccc(/C=C2\NC(=O)NC2=O)c1O	FLuc counter 7.57µM, ELG1 genotox inconclusive (no result: SMN2 splice up, Luc counter)
COc1cc(Cl)c(NS(=O)(=O)c2ccc(-c3cnc(C4CC4)o3)cc2)c(OC)c1	none (no result: Rab9 promoter act, SMN2 splice up, NPC1 promoter act, Luc counter, ELG1 genotox)
O=C(Nc1nsc(-c2ccccc2)n1)c1ccc(F)cc1	FLuc counter 9.5µM, Rab9 promoter act 2.2µM, SMN2 splice up inconclusive, NPC1 promoter act 3.5µM, ELG1 genotox inconclusive
Cc1nnc(SCC2=C(C(=O)O)N3C(=O)C(NC(=O)Cn4cnnn4)[C@@H]3SC2)s1 (stereo partly specified)	none (no result: FLuc counter, Rab9 promoter act, NPC1 promoter act, ELG1 genotox)
On1c(-c2ccccc2)nc2ccccc21	FLuc counter inconclusive (no result: SMN2 splice up, Luc counter)
COCCNC(=O)CCCn1c(SCC(=O)Nc2cccc(C)c2)nc2c(sc3ccccc32)c1=O	none (no result: Rab9 promoter act, NPC1 promoter act, Luc counter, ELG1 genotox)
Cc1ccc(C)c(OCc2nc3ccccc3[nH]2)c1	FLuc counter 15µM, Rab9 promoter act inconclusive, SMN2 splice up inconclusive, NPC1 promoter act inconclusive
Oc1ccc(N=Cc2ccc(-c3cccs3)s2)cc1	FLuc counter 8.5µM
COc1cc(-c2nc(Cc3ccccc3Cl)no2)cc(OC)c1OC	none
COCCN(CCOC)c1ncnc2c1cnn2-c1ccccc1	none (no result: SMN2 splice up, Luc counter)
O=C(COC(=O)c1ccc[nH]c1=O)NC1CCCc2ccccc21 (stereo unspecified)	none (no result: SMN2 splice up, Luc counter)
Cc1sc(=NC(=O)c2ccco2)n(C)c1-c1ccccc1	FLuc counter 0.95µM, Rab9 promoter act 1.3µM, SMN2 splice up 2.2µM, NPC1 promoter act 0.89µM, ELG1 genotox inconclusive
Cc1nc(N2CCN(C(=O)c3ccco3)CC2)nc2c1C(=O)CCC2	FLuc counter 0.757µM, Rab9 promoter act 0.1µM, NPC1 promoter act 0.316µM, ELG1 genotox 0.461µM (no result: SMN2 splice up, Luc counter)
CCSc1ncc(Cl)c(C(=O)Nc2nc3ccc(OC)cc3s2)n1	none (no result: Rab9 promoter act, NPC1 promoter act, Luc counter, ELG1 genotox)
COc1cc(/C=N/Nc2nc3ccccc3[nH]2)cc(OC)c1O	FLuc counter 4.8µM (no result: SMN2 splice up, Luc counter)
O=C(Nc1ccc(-c2nnc3n2CCCCC3)cc1)c1ccco1	none
COc1ccc([N+](=O)[O-])cc1NC(=O)c1csc(C)c1	FLuc counter 2.7µM (no result: SMN2 splice up, Luc counter)
Cc1cnc(NC(=O)c2cc3ccccc3o2)s1	FLuc counter 0.536µM, Rab9 promoter act inconclusive, SMN2 splice up 2.24µM, NPC1 promoter act 1.41µM, ELG1 genotox inconclusive
COC(=O)c1ccc(C(=O)OC)c(NC(=O)c2cnn3c(C(F)F)cc(-c4ccc(C)cc4)nc23)c1	none (no result: Rab9 promoter act, NPC1 promoter act, Luc counter, ELG1 genotox)
COc1ccc(CCNC(=O)c2cccc3ccccc23)cc1OC	none (no result: SMN2 splice up, Luc counter)
Oc1ccc2cccnc2c1	none
Cc1c(-c2nc(N)nc(Nc3ccccc3F)n2)oc2ccccc12	FLuc counter 3µM, Rab9 promoter act 0.89µM, SMN2 splice up 11µM, NPC1 promoter act 1.6µM, ELG1 genotox 4µM
O=C(CSc1ccc(Cl)cc1)Nc1ccc(-c2nc3ccccc3[nH]2)cc1	Rab9 promoter act inconclusive, SMN2 splice up 7.9µM
Cc1ccc(C(=O)Nc2ncc(C)s2)o1	FLuc counter 11µM, Rab9 promoter act 4µM, SMN2 splice up 13µM, NPC1 promoter act 3.2µM, Luc counter inconclusive, ELG1 genotox inconclusive
CC(=O)Nc1cccc(NC(=O)c2ccc(COc3ccccc3)cc2)c1	FLuc counter 2.1µM, Rab9 promoter act 2.8µM, NPC1 promoter act 2.8µM, ELG1 genotox 15µM (no result: SMN2 splice up, Luc counter)
CCOC(=O)c1sc(NC(=O)CSc2ncn(-c3ccccc3)n2)nc1C	none
O=c1c2ccccc2ncn1CCCOc1ccccc1[N+](=O)[O-]	FLuc counter 15.1µM, Rab9 promoter act 3.55µM, NPC1 promoter act 3.98µM, ELG1 genotox inconclusive (no result: SMN2 splice up, Luc counter)
NC(=O)N1CCN(C(=O)c2ccco2)CC1	none
Cc1cccc(S(=O)(=O)c2cn(Cc3ccc(F)cc3)c3cc(N4CCCCC4)c(F)cc3c2=O)c1	none (no result: Rab9 promoter act, SMN2 splice up, NPC1 promoter act, Luc counter, ELG1 genotox)
